Experimental data published in PubChem BioAssay (NCI).
Compounds without any hit were thinned out: in the full panel of roughly 83,000, 20% have a hit.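 Testing used 96-well plates and a 48-hour single-concentration exposure. Example: -40 means 40% of the starting cells died.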 The source made the active and inactive calls. Rule for the calls: active = growth percent below 10; inactive = the rest. *1 amine or outer side, *2 acyl side, *3 side chain or, on linkers, in order; H or OH if unused. Where a SMILES comes first, the peptide text is derived from it. [ ]: non-standard residue; d: D form. The star is where a group is joined. X5 = CCC(=O)CC1CC(C)CC(C(=O)[*:2])N1[*:1]; X4 = CCCCCCCCC(C)C(=O)*; Aib = CC(C)(N)C(=O)O; X6 = CC(CN(C)CCO)N*

Columns and labels:
Assay in all cases: NCI-60 one-dose screen, 48 h (100 = growth as untreated, 0 = no growth, -100 = all killed)
HCT-15 colon = details: 10 µM unless noted
HT29 colon = details: 10 µM unless noted
SNB-75 CNS = details: 10 µM unless noted
SNB-19 CNS = details: 10 µM unless noted
U251 CNS = details: 10 µM unless noted
PC-3 prostate = details: 10 µM unless noted
SK-MEL-5 melanoma = details: 10 µM unless noted
UACC-62 melanoma = details: 10 µM unless noted
LOX IMVI melanoma = details: 10 µM
SK-MEL-28 melanoma = details: 10 µM unless noted
SK-MEL-2 melanoma = details: 10 µM unless noted
SN12C renal = details: 10 µM unless noted
UO-31 renal = details: 10 µM unless noted
TK-10 renal = details: 10 µM unless noted
ACHN renal = details: 10 µM unless noted
CAKI-1 renal = details: 10 µM unless noted
A498 renal = details: 10 µM unless noted
CCRF-CEM leukemia = details: 10 µM unless noted
EKVX NSCLC = details: 10 µM unless noted
MOLT-4 leukemia = details: 10 µM unless noted

Measured: growth

CCOC(=O)c1[nH]c(C#N)c(C(=O)OCC)c1C
inactive: HCT-15 colon 92.2% | HT29 colon 103% | SNB-75 CNS 96.9% | SNB-19 CNS 106% | U251 CNS 99.1% | PC-3 prostate 102% | SK-MEL-5 melanoma 102% | UACC-62 melanoma 91.2% | LOX IMVI melanoma 107% | SK-MEL-28 melanoma 112% | SK-MEL-2 melanoma 104% | SN12C renal 92.5% | UO-31 renal 90.2% | TK-10 renal 104% | ACHN renal 101% | CAKI-1 renal 94.7% | A498 renal 96.7% | CCRF-CEM leukemia 97.3%

O=C1C=Cc2ccccc2/C1=C/c1nc(-c2ccccc2)oc1O
inactive: HCT-15 colon 92.4% | HT29 colon 108% | SNB-75 CNS 70.8% | SNB-19 CNS 102% | U251 CNS 95% | PC-3 prostate 89.1% | SK-MEL-5 melanoma 92.4% | UACC-62 melanoma 93.8% | LOX IMVI melanoma 84.8% | SK-MEL-28 melanoma 106% | SK-MEL-2 melanoma 99.1% | EKVX NSCLC 78.7% | SN12C renal 94.8% | UO-31 renal 65.5% | TK-10 renal 136% | ACHN renal 81.9% | CAKI-1 renal 86.8% | A498 renal 113% | CCRF-CEM leukemia 110% | MOLT-4 leukemia 96.5%

O=C(Nc1cccc(C(F)(F)F)c1)Oc1ccc(Cl)c2cccnc12
inactive: HT29 colon 74.3% | SNB-75 CNS 65.9% | SNB-19 CNS 46.1% | SK-MEL-5 melanoma 34% | UACC-62 melanoma 32.4% | SK-MEL-28 melanoma 58.3% | SN12C renal 33.1% | TK-10 renal 72.2% | A498 renal 78.5%
active: HCT-15 colon 2.21% | U251 CNS 9% | PC-3 prostate -40.1% | LOX IMVI melanoma 2.8% | SK-MEL-2 melanoma 9.44% | EKVX NSCLC -2.85% | UO-31 renal -17.3% | ACHN renal -2.14% | CCRF-CEM leukemia -15.3% | MOLT-4 leukemia -1.74%

CC(C)(C)c1ccc(CCO)cc1
inactive: HCT-15 colon 109% | HT29 colon 110% | SNB-75 CNS 96.7% | SNB-19 CNS 95.7% | U251 CNS 103% | PC-3 prostate 99.8% | SK-MEL-5 melanoma 95.6% | UACC-62 melanoma 89.5% | LOX IMVI melanoma 99.5% | SK-MEL-28 melanoma 121% | SK-MEL-2 melanoma 92.3% | EKVX NSCLC 89.6% | SN12C renal 91.8% | UO-31 renal 78.8% | A498 renal 118% | CCRF-CEM leukemia 87.2% | MOLT-4 leukemia 99.1%

CCN(CC)CC(O)CNc1ccc(NCC2CO2)c2c1C(=O)c1ccccc1C2=O (stereo not drawn)
active: HCT-15 colon -38.1% | HT29 colon -42.9% | SNB-75 CNS -66% | SNB-19 CNS 3.77% | U251 CNS -51.8% | PC-3 prostate -28.4% | SK-MEL-5 melanoma -89.8% | UACC-62 melanoma -73.5% | LOX IMVI melanoma -54.1% | SK-MEL-2 melanoma -46.5% | SN12C renal -15.9% | UO-31 renal -40.6% | TK-10 renal -27% | ACHN renal -55.1% | CAKI-1 renal -32% | CCRF-CEM leukemia -29.9% | MOLT-4 leukemia -23.1%
inactive: A498 renal 81.6%

COc1c(C)c2c(c(O)c1C/C=C(\C)CCC(=O)O)C(=O)OC2
inactive: HCT-15 colon 20.7% | HT29 colon 13.3% | SNB-75 CNS 48.1% | SNB-19 CNS 42.3% | U251 CNS 18.3% | PC-3 prostate 40.3% | SK-MEL-5 melanoma 23.6% | UACC-62 melanoma 41.7% | LOX IMVI melanoma 12.1% | SK-MEL-28 melanoma 31.3% | SK-MEL-2 melanoma 43.8% | SN12C renal 34.4% | UO-31 renal 27.9% | TK-10 renal 42% | A498 renal 61.7% | CCRF-CEM leukemia 26.1% | MOLT-4 leukemia 25.9%
active: CAKI-1 renal 6.69%

O=C1C=CC(O)=CC1=P(c1ccccc1)(c1ccccc1)c1ccccc1
inactive: HCT-15 colon 96.2% | HT29 colon 103% | SNB-75 CNS 84.2% | SNB-19 CNS 94.9% | U251 CNS 92.3% | PC-3 prostate 91.6% | SK-MEL-5 melanoma 95.7% | UACC-62 melanoma 83.7% | LOX IMVI melanoma 94.7% | SK-MEL-28 melanoma 102% | SK-MEL-2 melanoma 82.6% | SN12C renal 89.4% | UO-31 renal 71.8% | ACHN renal 99.2% | CAKI-1 renal 86.2% | A498 renal 58.6% | CCRF-CEM leukemia 86.9% | MOLT-4 leukemia 101%

CCCCCCCCCCCC(=O)OC(C)C(=O)NCCCC (stereo not drawn)
inactive: HCT-15 colon 106% | HT29 colon 101% | SNB-75 CNS 105% | SNB-19 CNS 106% | U251 CNS 93.7% | PC-3 prostate 95.8% | SK-MEL-5 melanoma 102% | LOX IMVI melanoma 93.6% | SK-MEL-28 melanoma 121% | SK-MEL-2 melanoma 108% | UO-31 renal 94.5% | ACHN renal 116% | CAKI-1 renal 99.1% | CCRF-CEM leukemia 101% | MOLT-4 leukemia 87.7%

c1ccc(-c2cccc(-c3ccccn3)n2)nc1
active: SK-MEL-5 melanoma -50.8% | UACC-62 melanoma 3.51% | LOX IMVI melanoma -0.708% | UO-31 renal 9.63% | CCRF-CEM leukemia 5.02% | MOLT-4 leukemia 3.3%
inactive: HCT-15 colon 28% | HT29 colon 26% | SNB-75 CNS 49% | SNB-19 CNS 27.9% | U251 CNS 14.5% | PC-3 prostate 31.2% | SK-MEL-28 melanoma 33% | SK-MEL-2 melanoma 16.6% | SN12C renal 10.5% | ACHN renal 14% | A498 renal 44.2%

CN1CCC(CN2c3ccccc3Sc3ccccc32)C1 (stereo not drawn)
inactive: HCT-15 colon 83.9% | HT29 colon 45.8% | SNB-75 CNS 57.7% | SNB-19 CNS 98.1% | U251 CNS 91.1% | PC-3 prostate 63.6% | SK-MEL-5 melanoma 76.6% | UACC-62 melanoma 90.4% | LOX IMVI melanoma 76.5% | SK-MEL-2 melanoma 114% | EKVX NSCLC 107% | SN12C renal 97.1% | UO-31 renal 60.2% | TK-10 renal 92% | ACHN renal 86.1% | CAKI-1 renal 79.4% | A498 renal 109% | CCRF-CEM leukemia 72.7% | MOLT-4 leukemia 79.1%

CCCCCCCCC(C)C(=O)N1CCCC1C(=O)N1C(CC(=O)CC)CC(C)CC1C(=O)NC(C)C(=O)NC(C)(C)C(=O)NC(C)(C)C(=O)NC(C(=O)NC(C)C(=O)NC(C)(C)C(=O)NC(C)(C)C(=O)NC(C)CN(C)CCO)C(C)CC (stereo not drawn) (X4-P[X5]A[Aib][Aib]IA[Aib][Aib]-X6; configuration not given here)
active: HCT-15 colon -70.8% | HT29 colon -84.2% | SNB-75 CNS -23.8% | SNB-19 CNS 1.03% | U251 CNS -67.3% | PC-3 prostate -7.35% | SK-MEL-5 melanoma -85.3% | UACC-62 melanoma -66.1% | LOX IMVI melanoma -69.5% | SK-MEL-2 melanoma -34% | EKVX NSCLC -25.3% | SN12C renal -78.5% | TK-10 renal -50.5% | ACHN renal -54.5% | CAKI-1 renal 7.86% | CCRF-CEM leukemia -33.3% | MOLT-4 leukemia -40.9%

C/C=C/c1cc2c(c(=O)o1)C(=O)[C@@H](O)[C@H](C)O2
active: HCT-15 colon -25.4% | SNB-75 CNS -23.4% | UO-31 renal 0.0978% | TK-10 renal 5.77% | CCRF-CEM leukemia -17.5%
inactive: HT29 colon 13% | SNB-19 CNS 94.9% | U251 CNS 40.4% | PC-3 prostate 11.3% | SK-MEL-5 melanoma 95.2% | UACC-62 melanoma 80.5% | LOX IMVI melanoma 25.2% | SK-MEL-2 melanoma 72.9% | EKVX NSCLC 95% | SN12C renal 97.6% | ACHN renal 26.3% | CAKI-1 renal 43.3% | A498 renal 125% | MOLT-4 leukemia 43.6%

CCCCCCCCCCCCCCCC[N+]1(C)CCCC1c1cccnc1 (stereo not drawn)
active: PC-3 prostate 8.08%
inactive: HCT-15 colon 77.9% | HT29 colon 15.1% | SNB-75 CNS 37.1% | SNB-19 CNS 29.1% | U251 CNS 16.7% | SK-MEL-5 melanoma 43.9% | UACC-62 melanoma 50.6% | LOX IMVI melanoma 49.2% | SK-MEL-28 melanoma 97% | SK-MEL-2 melanoma 98.1% | SN12C renal 44.5% | UO-31 renal 91.3% | TK-10 renal 49.7% | ACHN renal 85.6% | CAKI-1 renal 92.9% | CCRF-CEM leukemia 38.7% | MOLT-4 leukemia 33%

CCOC(=O)c1c(C)[nH]c2ccc(O)cc12
inactive: HCT-15 colon 109% | HT29 colon 96.3% | SNB-75 CNS 100% | SNB-19 CNS 101% | U251 CNS 97.3% | PC-3 prostate 93.2% | SK-MEL-5 melanoma 101% | LOX IMVI melanoma 97.1% | SK-MEL-28 melanoma 120% | SK-MEL-2 melanoma 97.9% | SN12C renal 98.9% | UO-31 renal 72.3% | TK-10 renal 128% | ACHN renal 110% | CAKI-1 renal 97.8% | A498 renal 111% | CCRF-CEM leukemia 77.5% | MOLT-4 leukemia 105%

Cc1onc(-c2ccccc2)c1C(=O)N/N=C/c1cc(Cl)cc(Cl)c1O
inactive: HCT-15 colon 25.6% | HT29 colon 42.2% | SNB-75 CNS 61.4% | SNB-19 CNS 43.8% | U251 CNS 25% | PC-3 prostate 46.2% | UACC-62 melanoma 10.9% | LOX IMVI melanoma 11.2% | SK-MEL-28 melanoma 51.3% | SK-MEL-2 melanoma 37.7% | TK-10 renal 40.1% | ACHN renal 22.1% | A498 renal 81.2% | CCRF-CEM leukemia 21.9% | MOLT-4 leukemia 19.2%
active: SK-MEL-5 melanoma 9.32% | UO-31 renal 1.5% | CAKI-1 renal 8.2%

O=C(CBr)c1ccc(OC(=O)c2ccccc2)cc1
inactive: HCT-15 colon 101% | HT29 colon 115% | SNB-75 CNS 96.5% | SNB-19 CNS 112% | U251 CNS 95.5% | PC-3 prostate 101% | SK-MEL-5 melanoma 107% | UACC-62 melanoma 107% | LOX IMVI melanoma 73.3% | SK-MEL-28 melanoma 112% | SK-MEL-2 melanoma 111% | SN12C renal 103% | TK-10 renal 117% | ACHN renal 97.5% | CAKI-1 renal 100% | A498 renal 74.4% | CCRF-CEM leukemia 67.6% | MOLT-4 leukemia 95.3%

COC(=O)[C@]1(C)CCC[C@]2(C)c3ccc(C(C)C)cc3C(=O)[C@@H](Br)[C@@H]12
inactive: HCT-15 colon 69.6% | HT29 colon 76.2% | SNB-75 CNS 80.4% | SNB-19 CNS 98.3% | U251 CNS 91.1% | PC-3 prostate 86.8% | SK-MEL-5 melanoma 90.4% | LOX IMVI melanoma 79.7% | SK-MEL-28 melanoma 100% | SK-MEL-2 melanoma 103% | UO-31 renal 69.5% | TK-10 renal 102% | CAKI-1 renal 89% | A498 renal 109% | CCRF-CEM leukemia 70.9% | MOLT-4 leukemia 60.1%
